What was measured:
Assay in all cases: relative growth (AUC of 72 h growth curve relative to DMSO control, dAUC) (ratio); higher = more growth (less inhibition), active = hit call of the paper
Conditions in all cases: 20 µM;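 active = growth AUC significantly below the DMSO wells by Dunnett test; inactive = the rest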
[1] = test system: Aeromonas 1 (Aeromonas sp. AE235)
Method in brief: (§1)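 For relative growth (dAUC), the spline-integrated area under the growth curve was divided by the mean of the DMSO controls. Results were averaged over three biological replicates. Each replicate used a 1:100 dilution, into 96-well plates holding each chemical at 20 µM (1% DMSO), of isolates from Icelandic stream sediments and Silwood Park soil or whole sediment communities that had been grown to carrying capacity in Luria–Bertani medium. Plates were shaken briefly before each hourly A600 reading over 72 h.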

[2] = test system: Aeromonas 2 (Aeromonas sobria)
Method in brief: as §1

[3] = test system: Aeromonas 3 (Aeromonas popoffii)
Method in brief: as §1

[4] = test system: Argrobacterium 1 (Agrobacterium sp.)
Method in brief: as §1

[5] = test system: Arthrobacter 1 (Arthrobacter humicola)
Method in brief: as §1

[6] = test system: Arthrobacter 2 (Arthrobacter humicola)
Method in brief: as §1

[7] = test system: Arthrobacter 3 (Arthrobacter sp.)
Method in brief: as §1

Community 10 = test system: Community 10
Method in brief: as §1

Community 4 = test system: Community 4
Method in brief: as §1

Community 6 = test system: Community 6
Method in brief: as §1

Community 7 = test system: Community 7
Method in brief: as §1

Community 8 = test system: Community 8
Method in brief: as §1

Community 9 = test system: Community 9
Method in brief: as §1

[8] = test system: Flavobacterium 1 (Flavobacterium glaciei)
Method in brief: as §1

[9] = test system: Flavobacterium 2 (Flavobacterium succinicans)
Method in brief: as §1

[10] = test system: Hymenobacter 1 (Hymenobacter glaciei)
Method in brief: as §1

[11] = test system: Microbacterium 1 (Microbacterium arborescens)
Method in brief: as §1

[12] = test system: Neobacillus 1 (Neobacillus soli)
Method in brief: as §1

[13] = test system: Oryzobacter 1 (Oryzobacter terrae)
Method in brief: as §1

[14] = test system: Paenibacillus 1 (Paenibacillus castaneae)
Method in brief: as §1

SMILES | relative growth [1] | relative growth [2] | relative growth [3] | relative growth [4] | relative growth [5] | relative growth [6] | relative growth [7] | relative growth (Community 10) | relative growth (Community 4) | relative growth (Community 6) | relative growth (Community 7) | relative growth (Community 8) | relative growth (Community 9) | relative growth [8] | relative growth [9] | relative growth [10] | relative growth [11] | relative growth [12] | relative growth [13] | relative growth [14]
Cc1nc(N(C)C)nc(OC(=O)N(C)C)c1C | 0.991 (inactive) | 0.948 (inactive) | 0.968 (inactive) | 0.962 (inactive) | 0.924 (inactive) | 0.847 (inactive) | 0.932 (inactive) | 0.979 (inactive) | 0.871 (inactive) | 0.942 (inactive) | 1.12 (inactive) | 0.951 (inactive) | 0.938 (inactive) | 0.924 (inactive) | 0.965 (inactive) | 0.864 (inactive) | 0.988 (inactive) | 0.928 (inactive) | 0.936 (inactive) | 0.942 (inactive)
CCNc1nc(Cl)nc(NC(C)C)n1 | 0.965 (inactive) | 0.972 (inactive) | 0.992 (inactive) | 1.01 (inactive) | 0.902 (inactive) | 1.03 (inactive) | 0.968 (inactive) | 1.04 (inactive) | 1.05 (inactive) | 1.01 (inactive) | 1.01 (inactive) | 1.01 (inactive) | 1 (inactive) | 1.05 (inactive) | 0.972 (inactive) | 1.06 (inactive) | 1.02 (inactive) | 1.03 (inactive) | 0.998 (inactive) | 1.01 (inactive)
CN(C)C(CSS(=O)(=O)O)CSS(=O)(=O)O | 0.987 (inactive) | 0.976 (inactive) | 0.992 (inactive) | 0.997 (inactive) | 1.02 (inactive) | 1.04 (inactive) | 1.04 (inactive) | – | 1.04 (inactive) | 0.914 (inactive) | 1 (inactive) | 1.02 (inactive) | 0.942 (inactive) | 1.09 (inactive) | 1 (inactive) | 1.07 (inactive) | 1.06 (inactive) | 1 (inactive) | 1.13 (inactive) | 0.935 (inactive)
COc1ccc(-c2ccccc2)cc1NNC(=O)OC(C)C | 0.954 (inactive) | 0.947 (inactive) | 1.02 (inactive) | 0.937 (inactive) | 0.913 (inactive) | 0.87 (inactive) | 0.932 (inactive) | – | 0.882 (inactive) | 0.886 (inactive) | 0.932 (inactive) | 0.986 (inactive) | 0.868 (inactive) | 0.888 (inactive) | 0.898 (inactive) | 0.987 (inactive) | 1.06 (inactive) | 0.89 (inactive) | 1.02 (inactive) | 0.873 (inactive)
COC(=O)Nc1nc2ccccc2[nH]1 | 1.01 (inactive) | 0.956 (inactive) | 0.973 (inactive) | 0.992 (inactive) | 1.04 (inactive) | 1.05 (inactive) | 1.12 (inactive) | – | 1.02 (inactive) | 0.998 (inactive) | 0.965 (inactive) | 0.959 (inactive) | 1.04 (inactive) | 1.13 (inactive) | 1 (inactive) | 1.01 (inactive) | 0.974 (inactive) | 1.13 (inactive) | 1.07 (inactive) | 0.946 (inactive)
CON(C)C(=O)Nc1ccc(Cl)c(Cl)c1 | 0.924 (inactive) | 0.996 (inactive) | 0.996 (inactive) | 0.869 (inactive) | 0.952 (inactive) | 0.595 (active) | 0.929 (inactive) | – | 0.943 (inactive) | 0.995 (inactive) | 1.01 (inactive) | 1.07 (inactive) | 1.03 (inactive) | 1.01 (inactive) | 0.923 (inactive) | 0.961 (inactive) | 1.05 (inactive) | 0.908 (inactive) | 1.04 (inactive) | 1 (inactive)
CC1(C)C(C=C(Cl)Cl)C1C(=O)OC(C#N)c1cccc(Oc2ccccc2)c1 (stereo not given) | 0.976 (inactive) | 1.04 (inactive) | 1.08 (inactive) | 1.07 (inactive) | 1.28 (inactive) | 0.971 (inactive) | 1.03 (inactive) | – | 1.1 (inactive) | 1.12 (inactive) | 0.963 (inactive) | 1.08 (inactive) | 1.12 (inactive) | 0.979 (inactive) | 1.05 (inactive) | 1.08 (inactive) | 1.03 (inactive) | 1.02 (inactive) | 1.07 (inactive) | 1 (inactive)
CCNC(=O)NC(=O)/C(C#N)=N/OC | 0.983 (inactive) | 0.967 (inactive) | 0.988 (inactive) | 1.01 (inactive) | 0.901 (inactive) | 0.894 (inactive) | 0.975 (inactive) | – | 0.963 (inactive) | 1 (inactive) | 1.13 (inactive) | 1.02 (inactive) | 0.993 (inactive) | 1.01 (inactive) | 0.994 (inactive) | 1.02 (inactive) | 0.986 (inactive) | 0.997 (inactive) | 0.977 (inactive) | 0.994 (inactive)
Cc1cc(C(F)(C(F)(F)F)C(F)(F)F)ccc1NC(=O)c1cccc(I)c1C(=O)NC(C)(C)CS(C)(=O)=O | 0.939 (inactive) | 0.974 (inactive) | 1.41 | 0.695 (active) | 0.792 (inactive) | 1.02 (inactive) | 0.822 (inactive) | – | 0.805 (inactive) | 0.894 (inactive) | 1.15 (inactive) | 1.07 (inactive) | 0.75 (inactive) | 0.818 (inactive) | 1.2 (inactive) | 0.857 (inactive) | 0.925 (inactive) | 1.09 (inactive) | 0.97 (inactive) | 1.02 (inactive)
COC(=O)c1ccccc1S(=O)(=O)NC(=O)Nc1nc(C)nc(OC)n1 | 1.02 (inactive) | 1.01 (inactive) | 1.07 (inactive) | 0.964 (inactive) | 1.16 (inactive) | 1.14 (inactive) | 1.01 (inactive) | – | 1.16 (inactive) | 1.12 (inactive) | 0.941 (inactive) | 1.1 (inactive) | 1.1 (inactive) | 1.09 (inactive) | 1.08 (inactive) | 1.14 (inactive) | 1.01 (inactive) | 1.11 (inactive) | 0.997 (inactive) | 1.16 (inactive)
CC1COC(Cn2cncn2)(c2ccc(Oc3ccc(Cl)cc3)cc2Cl)O1 (stereo not given) | 1.08 (inactive) | 1.03 (inactive) | 1.02 (inactive) | 1.04 (inactive) | 0.741 (inactive) | 0.223 (active) | 0.348 (active) | – | 1.2 (inactive) | 1.06 (inactive) | 1.02 (inactive) | 1.01 (inactive) | 1.21 (inactive) | 0.367 (active) | 0.988 (inactive) | 0.956 (inactive) | 0.936 (inactive) | 1.08 (inactive) | 1.16 (inactive) | 0.872 (inactive)
CCc1cnc(C2=NC(C)(C(C)C)C(=O)N2)c(C(=O)O)c1 (stereo not given) | 0.969 (inactive) | 0.981 (inactive) | 1 (inactive) | 0.95 (inactive) | 0.895 (inactive) | 0.959 (inactive) | 0.932 (inactive) | – | 1.03 (inactive) | 1.04 (inactive) | 1.05 (inactive) | 1.03 (inactive) | 0.98 (inactive) | 0.988 (inactive) | 1.03 (inactive) | 1.09 (inactive) | 1.04 (inactive) | 1.01 (inactive) | 0.96 (inactive) | 1.02 (inactive)
